SMARCA2 activ = SMARCA2 function activation, primary screen; 370,000 compounds, 1% hits; AID 652017; MG213 cells, MMTV-luciferase reporter, dexamethasone, overnight; activation, % at 9.1 µM; in the data active = activation above about 7.8%;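 note: 0% = vehicle wells and 100% = reference activator wells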
proKLK7 act = proKLK7 (human) activation, primary screen; P49862; purified proKLK7, EDANS-DABCYL substrate fluorescence; 100% is mature enzyme control, 0% vehicle; activation, % at 7 µM; 370,000 compounds, 0.9% hits; AID 652039;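 active = activation above the mean of all tested compounds plus 3 SD, computed per campaign excluding outliers beyond control limits, cut at about 13% in these data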
Target sequence (P49862 whole entry, looked up): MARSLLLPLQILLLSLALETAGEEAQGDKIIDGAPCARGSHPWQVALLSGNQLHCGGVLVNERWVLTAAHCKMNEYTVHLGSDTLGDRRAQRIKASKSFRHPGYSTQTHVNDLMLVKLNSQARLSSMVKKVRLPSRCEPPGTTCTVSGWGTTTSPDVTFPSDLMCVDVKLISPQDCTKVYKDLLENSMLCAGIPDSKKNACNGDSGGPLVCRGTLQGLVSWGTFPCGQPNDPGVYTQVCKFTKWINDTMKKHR
MsrA act = bovine methionine sulfoxide reductase A activation; purified bovine MsrA, absorbance read-out; activation, % at 10.6 µM; 360,000 compounds, 0.3% hits; in the data active = activation above about 7.5%;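 note: 0% = vehicle and 100% = reference activator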
MsrA inhibitor = inhibitors of bovine MsrA; purified bovine MsrA, absorbance read-out; inhibition, % at 15.5 µM; 360,000 compounds, 0.75% hits; in the data active = inhibition above about 4.5%;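 note: 0% = vehicle wells with enzyme and 100% = reference inhibitor wells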
KLK7 act conf = proKLK7 activation, confirmation; purified proKLK7, EDANS-DABCYL substrate fluorescence; scaled: vehicle 0, mature enzyme 100; AID 686949; shares compounds with proKLK7 act; activation, % at 7 µM; 3,200 compounds, 68% hits;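 active = activation, as change over the incubation, above the mean of all tested compounds plus 3 SD, cut at about 13% in these data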
EDANS-DABCYL int = optically interferes with EDANS-DABCYL signal, flagging KLK7 hits; activation, % at 7 µM; shares compounds with proKLK7 act; AID 686952; EDANS-DABCYL substrate fluorescence interference, no enzyme, 4 h; solvent 0%, active enzyme control 100%; 3,200 compounds, 80% hits;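 active = activation above the all-compound mean plus 3 SD, ignoring values outside control-based bounds, cut at about 4.8% in these data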;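 note: value is the 4 h activation minus the activation read at time zero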
K7 EDANS ctr = optically interferes with EDANS-DABCYL fluorescence, kallikrein-7 activator counter-screen | shares compounds with proKLK7 act | EDANS-DABCYL peptide fluorescence interference, no enzyme | EC50, µM | 250 compounds, 20% hits | AID 720493;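 active = compounds that raise the fluorescence signal in this interference counterscreen, with EC50 at or below 10 µM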;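 note: intact quenched peptide substrate alone read at 355 nm excitation and 520 nm emission; signal is fluorescence gain from T0 to T4 after four hours at room temperature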
An asterisk follows results filed as active; i = inactive; x = not tested or not shown. Compounds with a hit are over-represented: about 2.8% of the library has one in this group of screens.

SMILES	SMARCA2 activ	proKLK7 act	MsrA act	MsrA inhibitor	KLK7 act conf	EDANS-DABCYL int	others
Cc1ccc(C(=O)N2CCc3cc4c(cc3C2C)OCCCO4)cc1 (stereo not given)	-2	13*	2	0	6	6.7*
COc1ccc(/C=C/C(=O)Nc2ccccc2C(=O)O)cc1	2	0	-2	4	x	x
O=C(Nc1cccc(C(F)(F)F)c1)c1csc([C@@H]2O[C@H](CO)[C@@H](O)[C@H]2O)n1	1	1	-6	-1	x	x
CCCn1c(-c2ccc[nH]c2=O)nc2cc(C)c(C)cc21	2	18*	-4	3	38*	41*
N#Cc1c(N(CCO)CCO)nc(N)c2c(N)nc3c(c12)CC(=O)N3CC1CCCO1 (stereo not given)	-2	30*	-8	0	43*	49*
COc1cc2c(cc1OC)CN(Cc1ccccc1)CC2	-3	4	-2	-1	x	x
CNc1cnc(-c2ccccc2OC)cn1	-6	11	-1	3	x	x
COc1cccc2[nH]c3c(=O)[nH]cnc3c12	-2	13*	-4	3	10	14*
C[C@@H]1CCCCO[C@@H](CN(C)C(=O)Nc2ccc3c(c2)OCO3)[C@@H](C)CN([C@H](C)CO)C(=O)c2cc(NC(=O)Nc3ccc(C(F)(F)F)cc3)ccc2O1	-3	0	x	0	x	x
O=c1oc2c(CN3CCN(CCO)CC3)c(O)ccc2cc1-c1ccccn1	-3	60*	-3	2	70*	82*
Cc1ccc2cc3cc(C(=O)NCCCN4CC(C)CC(C)C4)oc3nc2c1 (stereo not given)	-2	30*	-1	3	4	-1
O=c1oc2ccccc2c(N2CCCC2)c1[N+](=O)[O-]	-2	0	-1	3	x	x
CC(C)CC(C(=O)Oc1ccc2c3c(c(=O)oc2c1)CCC3)N1C(=O)c2ccccc2C1=O (stereo not given)	-1	-1	-2	0	x	x
O=C(O)CCC(=O)N1CCN(c2nc(-c3ccccc3)c3ccccc3n2)CC1	-3	32*	-7	0	8	8.6*
CC[C@@H]1C(c2cccc(Cl)c2)=NN(c2ccc(Br)cc2)[C@H]1C(=O)N1CCOC1=O	x	x	-4	x	x	x
CCOC(=O)CC(=O)CSc1nc(C)cc(-c2cccnc2)c1C#N	6	35*	0	1	98*	72*	K7 EDANS ctr=5.5*
CCc1nc2ccc(C(=O)Nc3ccc(C(N)=O)cc3)cn2c1N(CCC(C)C)CCN(C)C	-3	-1	-3	0	x	x
O=c1cc(C(F)F)oc2c1ccc1ccccc12	0	17*	-11	0	18*	19*
CCOC(=O)CCCCCC(=O)Nc1ccc2c(c1)C(=O)N([C@@H](C)CO)C[C@@H](C)[C@H](CN(C)C(=O)Nc1ccccc1)OCCCC[C@H](C)O2	-5	0	-2	0	x	x
Cc1ccc2nc(-c3ccccc3)c(Cc3ccsc3)n2c1	4	-1	-14	1	x	x
CCc1ccc(/C=C2\SC(=S)N(CCCC(=O)N(CCO)c3ccccc3)C2=O)cc1	-11	1	0	1	x	x
Cc1cc(C)c2cc3c(N)c(C(=O)N4CCOCC4)sc3nc2c1	0	19*	-2	2	-9	-8
CCn1c2ccccc2c2cc(C=Nn3c(-c4ccccn4)n[nH]c3=S)ccc21	-3	-2	x	x	x	x
CS(=O)(=O)Nc1ccc(C2=NN(C(=O)CCCC(=O)O)C(c3cccs3)C2)cc1 (stereo not given)	-2	26*	-1	3	48*	74*
N=c1c(C(=O)NCC2CCCO2)cc2c(=O)n3ccccc3nc2n1Cc1cccnc1 (stereo not given)	-4	134*	-2	3	35*	33*
SMILES	SMARCA2 activ	proKLK7 act	MsrA act	MsrA inhibitor	KLK7 act conf	EDANS-DABCYL int	others
CN1C(=O)c2cc(NC(=O)C3CC3)ccc2OC[C@H]2O[C@@H](CC(=O)NC3CCC3)CC[C@@H]21	0	0	x	x	x	x
COc1cc2c(cc1OC)CN(CC(O)c1ccccc1)CC2 (stereo not given)	1	96*	-2	0	56*	74*
COc1ccc2c(c1)c1ncn(CC3CCCO3)c(=O)c1n2C (stereo not given)	-2	13*	0	2	3	4
CCc1nc(N2CCOCC2)c(C#N)c2c1CCCC2	-2	-1	-2	1	x	x
COc1ccc(-c2cc(C(=O)N/N=C(\C)c3cccnc3)c3ccccc3n2)cc1	5	37*	-3	1	-78	-71
O=C(Nc1ccc2nc3ccccc3nc2c1)c1ccccc1	4	35*	2	0	32*	21*	K7 EDANS ctr=>69
CN(C(=O)COC(=O)c1ccc2c(c1)OCO2)C1CCS(=O)(=O)C1 (stereo not given)	0	0	-8	0	x	x
CCC(NC(=O)OC(C)(C)C)C(=O)Oc1ccc2c3c(c(=O)oc2c1)CCC3 (stereo not given)	3	107*	-13	0	664*	670*
O=C(Nc1ccc2ncccc2c1)c1cc(-c2ccc(Cl)cc2)nc2ccccc12	-2	0	x	x	x	x
C/C(CCc1ccco1)=N\NC(=O)CNc1cccc2ccccc12	1	33*	0	0	8	6.1*
CC[C@@H](NS(=O)(=O)c1ccc(C)cc1)C(=O)Oc1ccc2c3c(c(=O)oc2c1)CCC3	-1	241*	-3	1	534*	473*
CC1(Cc2ccccc2C#N)C(=O)Nc2ccc(-c3ccccc3)cc21 (stereo not given)	-3	0	-1	0	x	x
O=C(Nc1ccc(F)cc1)c1cc2ccccc2o1	3	0	-2	1	x	x
CCCC1NC(C(=O)O)Cc2c1[nH]c1ccccc21 (stereo not given)	-1	13*	-2	2	8	7.6*
Oc1ccc(F)c(CN2CCN(c3ncc(Cc4ccccc4)cn3)CC2)c1	-1	1	x	1	x	x
CC(=O)NC(c1cccc(F)c1)c1nc(-c2csc3ccccc23)cs1 (stereo not given)	-6	1	-1	2	x	x
O=C(COC(=O)C1(c2ccc(F)cc2)CCCC1)Nc1ncc(C(F)(F)F)cc1Cl	4	0	3	0	x	x
O=C1CN(c2ccccc2)C(=S)N1c1ccccc1	1	0	-11	0	x	x
CCc1nc(CN2CCCC(C(=O)c3ccc4c5c(cccc35)CC4)C2)c(C)[nH]1 (stereo not given)	-4	15*	-7	1	-4	0
COc1ccc(N=c2oc3cc(O)ccc3cc2C(=O)NCC2CCCO2)c(OC)c1 (stereo not given)	0	20*	-14	0	13*	17*
CC1CCN(C(=O)CN(c2cccc(F)c2)S(C)(=O)=O)CC1	-1	-1	-7	1	x	x
O=C(COCc1ccccc1)N1CCC(Oc2cccnc2)CC1	4	0	x	x	x	x
